Measurements published in PubChem BioAssay AID1851 (National Center for Advancing Translational Sciences (NCATS), 2009).
Values joined by “and” are separate entries in the source; they are usually repeats but may differ in a detail not shown here. Equal entries are not always repeated. In all, about 16,000 compounds went through this assay and about 5,700 (36%) were called active. Inconclusive results (about 24%) are left out. This is one part of the list. A number with no mark means an inactive call. The call rests on the fitted dose curve; in most records, active means well fitted curve in the direction sought with a large enough effect; inconclusive means small, poorly fitted or top-dose-only effect, or effect the other way; inactive means no such curve, though single readings can be large or run the other way.

These compounds were tested against Cytochrome P450 1A2 (Homo sapiens) (UniProt P05177) (assay: Cytochrome panel assay with activity outcomes). Conditions: recombinant CYP, pro-luciferin dealkylation, luminescence, p450-cyp1a2; series mostly up to 57.1 µM.
On the % scale 0 is the no-effect control and ±100 the full control effect.

Cytochrome P450 1A2 (Homo sapiens), sequence (P05177 whole entry, looked up): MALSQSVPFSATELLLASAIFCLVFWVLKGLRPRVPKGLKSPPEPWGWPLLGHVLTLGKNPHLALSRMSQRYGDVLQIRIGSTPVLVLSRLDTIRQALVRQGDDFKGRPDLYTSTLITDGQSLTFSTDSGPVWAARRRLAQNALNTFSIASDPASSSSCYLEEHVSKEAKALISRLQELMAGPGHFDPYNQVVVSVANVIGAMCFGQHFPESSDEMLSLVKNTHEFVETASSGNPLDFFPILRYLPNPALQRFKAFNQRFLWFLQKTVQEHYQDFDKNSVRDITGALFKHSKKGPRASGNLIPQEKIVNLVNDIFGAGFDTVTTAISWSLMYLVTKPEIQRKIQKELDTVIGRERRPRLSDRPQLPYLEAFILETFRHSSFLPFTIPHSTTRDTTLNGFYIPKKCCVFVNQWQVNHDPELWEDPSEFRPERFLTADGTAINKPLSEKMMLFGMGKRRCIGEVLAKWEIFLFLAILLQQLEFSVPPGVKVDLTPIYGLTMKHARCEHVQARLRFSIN

SMILES	AC50	activity, negative = inhibition
CCOC(=O)c1c(NC(=O)Nc2ccccc2)sc(C)c1C	3.55 µM (active)	
Cn1nccc1C(=O)Nc1ccc(Cl)cc1	4.47 µM (active)	
CCN(CC)CCOC(=O)[C@@H](c1ccccc1)C1CCCCC1	1.26 µM (active)	
CC1(C)CC(=O)c2cn3ncnc3nc2C1	inactive	
O=C(O)c1cc2cc(Cc3cccnc3)ccc2o1	inactive	
CCOC(=O)N1CCN(C(=O)CNS(=O)(=O)c2cccs2)CC1	inactive	
Nc1ccc(S(=O)(=O)Nc2ccc(Cl)nn2)cc1	inactive	
Cc1cccc(C)c1OC[C@@H](N)C(C)C	12.6 µM (active)	
CSc1nncn1/N=C/c1ccc2c(c1)OCO2	4.47 µM (active)	
CCCCSCc1nc2nc(Cl)c(Cl)nc2[nH]1	3.16 µM (active)	
O=C(O)CC1(CC(=O)O)Nc2ccccc2SC1=O		2.04% [at 2.29 µM]
N#Cc1cccc(-c2nc3cnc(N4CCNCC4)nc3n(C3CC3)c2=O)c1	5.01 µM (active)	
c1ccc([C@H](CCN2CCCC2)c2ccccn2)cc1		-14.8% [at 11.4 µM]
CCOC(=O)c1cc(CC)sc1NC(=O)C(c1ccccc1)c1ccccc1	inactive	
CC(=O)Nc1ccc(C(=O)NNC(=O)CCc2ccccc2)cc1	inactive	
Nc1ccc(S(=O)(=O)Nc2cnc3ccccc3n2)cc1	inactive	
O=C(c1ccco1)N1CCC2(CC1)CCN(c1ccc(-c3ccccc3)cc1)CC2	inactive	
Cc1ccc(S(=O)(=O)N[C@H](CN)C(=O)O)cc1		-18.5% [at 2.29 µM]
COc1cccc([C@@H]2Oc3ccc(OC)cc3C(=O)[C@H]2O)c1		2.62% [at 11.4 µM]
Cc1ccc(/C=N\Nc2nc3ccc(Cl)cc3[nH]2)o1	2 µM (active)	
NC(=O)/C(=N\O)c1ccccc1	inactive	
O=C(O)CSCNC(=O)CC12CC3CC(CC(C3)C1)C2	inactive	
O=C(CSc1nnc(-c2ccccc2)n1-c1ccccc1)c1cccs1	14.1 µM (active)	
Cn1cc(-c2nc3cnc(N4CCNCC4)nc3n(-c3ccccc3)c2=O)c2ccccc21	15.8 µM (active)	

SMILES	AC50	activity, negative = inhibition
Cc1ccc(NC(=O)NNC(=O)C2CC(c3cccnc3)=NO2)cc1 (stereo not drawn)	inactive	
COC(=O)c1cc(OC)c(OC)cc1NC(=O)CSc1ccccc1	1.78 µM (active)	
COc1ccccc1CNc1nc(-c2ccc(N(C)C)cc2)nc2ccccc12	2.51 µM (active)	
O=C(c1ccncc1)N1CCC2(CCN(Cc3nccs3)CC2)CC1	inactive	
CC(C)C[C@H](NC(=O)[C@@H](O)[C@@H](N)Cc1ccccc1)C(=O)O	inactive	
CS(=O)(=O)Nc1cccc(-c2ccc3ncnc(NCc4cccnc4)c3c2)c1	0.316 µM (active)	
Cc1ccc(-c2nnn(CC(=O)N(c3ccccc3)C(C(=O)NCC3CCCO3)c3ccc(Cl)cc3)n2)cc1 (stereo not drawn)	inactive	
C[C@]1(OC(=O)/C=C\c2ccccc2)C[C@@H](O)[C@@]2(O)C=CO[C@@H](O[C@H]3O[C@@H](CO)[C@@H](O)[C@@H](O)[C@@H]3O)[C@H]21	inactive	
O=c1cc(N2CCOCC2)oc2c(-c3ccccc3)cccc12	1.58 µM (active) and 200 nM (active)	
Cn1c(=O)c2[nH]cnc2n(C)c1=O	inactive	
CC(C)=CCC/C(C)=C/CO/N=C1/C[C@@H](O)[C@@H](O)[C@@H]2[C@@H]3C(=O)N(Cc4ccccc4)C(=O)[C@H]3CC[C@H]12		3.92% [at 11.4 µM]
O=C(NN=C1C2CC3CC(C2)CC1C3)c1ccncc1	inactive	
Nc1nc2c(nc(Br)n2[C@@H]2O[C@H]3COP(=O)(O)O[C@@H]3[C@H]2O)c(=O)[nH]1	inactive	
COCC(=O)N1CCC[C@@]2(CCN(Cc3ccccc3OC)C2)C1	inactive	
CC(C)=NO[C@@H](C)c1cc(-c2c(C)cc(C)cc2C)no1		-3.7% [at 11.4 µM]
O=C(Nc1cccc(C(=O)Nc2ccc(S(=O)(=O)O)c3cc(S(=O)(=O)O)cc(S(=O)(=O)O)c23)c1)Nc1cccc(C(=O)Nc2ccc(S(=O)(=O)O)c3cc(S(=O)(=O)O)cc(S(=O)(=O)O)c23)c1	inactive	
O=C(c1ccncc1)N1CCC2(CCN(Cc3ccccc3)CC2)CC1	inactive	
COc1ccc(S(=O)(=O)N2CCC(N3CCCCC3)CC2)cc1	inactive	
COc1cccc(C(=O)NCCN2CCOCC2)c1	inactive	
Cc1cccc(C)c1NC(=O)CS(=O)CC(=O)NCCCc1ccccc1 (stereo not drawn)	inactive	
CCNc1ncc2nc(-c3cccs3)c(=O)n(CCC#N)c2n1	3.16 µM (active)	
Oc1ccc2ccccc2c1C=NCc1c(O)ccc2ccccc12	1.58 µM (active)	
COc1cccc(C(=O)Nc2ccc(-c3nnc(-c4ccco4)o3)cc2)c1	inactive	
CCOC(=O)NC(=O)CSc1nc2ccc(OCC)cc2[nH]1	2.51 µM (active)	

SMILES	AC50	activity, negative = inhibition
O=C1CCC(c2ccc(-n3ccnc3)cc2)=NN1	0.158 µM (active)	
Cc1ccc2ccccc2c1CSc1nc(N)nc2c1ncn2CC(C)C		-20.8% [at 2.29 µM]
O=C1C(Cl)=C(Sc2nnc3c4ccccc4c4ccccc4c3n2)C(=O)c2ccccc21	0.398 µM (active)	
O=C1C2=C(Nc3cc([N+](=O)[O-])ccc3N2)O[C@@H]1c1c[nH]c2ccc(COc3ccccc3)cc12	2.51 µM (active)	
CCOCc1cnc(C)nc1NCC(=O)c1c(C)[nH]c2ccccc12	inactive	
Cc1ccccc1-c1ccc2ncnc(N3CCN(C)CC3)c2c1	3.16 µM (active)	
Cc1ccccc1-c1cncnc1N(C)Cc1ccco1	15.8 µM (active)	
CC(C)(C)C(=O)NC(Nc1cccc2cccnc12)C(Cl)(Cl)Cl (stereo not drawn)	20 µM (active)	
COC(=O)CNC(=O)CN1C(=O)N(c2ccccc2)C(N(O)C(=O)Nc2ccccc2)C1(C)C (stereo not drawn)	inactive	
C[C@H]1COC(=O)[C@H](Cc2ccccc2)NC(=O)[C@@H](C)COC(=O)[C@H](Cc2ccccc2)NC1=O		9.1% [at 11.4 µM]
C=C(C)C(=O)N1CC2(CC(c3cccc(NC(=O)c4ccccc4)c3)=NO2)C[C@@H]1C(N)=O (stereo partly drawn)	inactive	
CS(=O)(=O)N1CCC2(CCN(C(=O)Nc3cccc(C#N)c3)CC2)CC1	inactive	
COC(=O)c1cc(C#N)c(Oc2ccc(OC)cc2)nc1C	4.47 µM (active)	
CS(=O)(=O)Nc1cccc(-c2nccc(-n3ccnc3)n2)c1	0.2 µM (active)	
O=C(NCc1n[nH]c(=S)n1-c1ccccc1)c1ccc(S(=O)(=O)N2CCOCC2)cc1	inactive	
O=C(CCCn1c(=S)[nH]c2cc3c(cc2c1=O)OCO3)N1CCN(c2ncccn2)CC1	12.6 µM (active)	
Cc1cnc(CNc2ccnc(-c3ccoc3)n2)cn1	12.6 µM (active)	
CCOC(=O)c1sc(NC(=O)CSc2n[nH]c(-c3ccc(Cl)cc3Cl)n2)c(C#N)c1C	14.1 µM (active)	
Cc1cc2c(cc1C)NC1=C(N2)O[C@H](c2c[nH]c3ccc(COc4ccccc4)cc23)C1=O	2.51 µM (active)	
Cc1cccc(N(C)C(=S)Oc2ccc3ccccc3c2)c1	2.51 µM (active)	
COc1cc(=O)n2c(n1)SCCC2	inactive	
O=C(O)c1cccc(C(=O)O)c1S(=O)Cc1ccccc1 (stereo not drawn)		-2.43% [at 11.4 µM]
COc1ccc2oc(=O)c(C(=O)Oc3ccc(NC(C)=O)cc3)cc2c1	inactive	
CCc1cc2c(nc1CC)CCN(CC/C(C)=N/O[C@@H](C)c1cn([C@H](CO)Cc3ccccc3)nn1)C2		-13.3% [at 11.4 µM] and 1.01% [at 11.4 µM]

SMILES	AC50	activity, negative = inhibition
CC(=O)COC(=O)CCc1nc2ccccc2[nH]c1=O	6.31 µM (active)	
COc1ncc2nc(-c3cn(C)c4ccccc34)c(=O)n(C)c2n1	1 µM (active)	
Cc1cccc(-n2c(Cn3nc(C)c([N+](=O)[O-])c3C)n[nH]c2=S)c1	inactive	
NC(=O)C1CCN(C(=O)OCc2ccccc2)CC1	inactive	
CC(C)CSC[C@@H]1O[C@H](n2cnc3c(N)nccc32)[C@H](O)[C@@H]1O		3.41% [at 11.4 µM]
O=C(Cn1cccc1C(=O)c1ccccc1)NCc1cccs1	20 µM (active)	
CCOC(=O)c1cc2c(C)n(-c3ccc(C)cc3)c(C)c2ccc1=O	12.6 µM (active)	
CSCC[C@@H]1NC(=O)C/C=C\[C@@H](C)COC(=O)[C@@H](C)COC1=O		4.43% [at 11.4 µM]
CNc1ncnc2c1ncn2[C@H]1C[C@@H](OP(=O)(O)O)[C@H](COP(=O)(O)O)O1	inactive	
CO[C@H]1COC(=O)[C@H](C)NC(=O)C/C=C\[C@@H](C)[C@@H](NS(=O)(=O)c2ccc(C)cc2)COC(=O)C/C=C\[C@@H]1C		-0.0135% [at 11.4 µM]
NC(=O)NC(=O)[C@H]1CCCC[C@@H]1C(=O)O		-6.09% [at 11.4 µM]
CCN1CNC(=S)N(c2cc(C)ccc2C)C1	inactive	
C[C@@H](c1ccccc1)N1C(=O)[C@H]2[C@H]3[C@H](O)[C@H](O)C/C(=N/OC[C@@H](O)COCc4ccco4)[C@@H]3CC[C@@H]2C1=O		-14.6% [at 11.4 µM]
N#Cc1c(NC(=O)C2CC(c3ccccc3Cl)=NO2)sc2c1CCC2 (stereo not drawn)	3.55 µM (active)	
CN(C(=O)c1cnc(N2CCN(c3ncccn3)CC2)c2ccccc12)c1ccc(Cl)cc1	15.8 µM (active)	
O=C(O)CSCCc1ccccc1		-15.5% [at 11.4 µM]
Cn1c(Sc2ccc(-c3cccnc3)n2C)ccc1-c1cccnc1	0.398 µM (active)	
O=C(Nc1ccccc1Cl)c1ccccc1Cl	1.78 µM (active)	
COc1ccc(C(=O)N2CCC3(CCN(C(=O)Nc4cccc(F)c4)CC3)CC2)cc1	inactive	
CCNC(=O)CC1C(=O)N(c2ccc(F)cc2)C(=O)N1CCc1ccc(OC)cc1 (stereo not drawn)	inactive	
O=C(NC(N1CCCC1)C(Cl)(Cl)Cl)c1ccccc1 (stereo not drawn)	11.2 µM (active)	
